# In the supplement of paper PMC12067926:
# Columns and labels:
# Experiment in all cases: relative growth (AUC of 72 h growth curve relative to DMSO control, dAUC) (ratio); higher = more growth (less inhibition), active = hit call of the paper
# Settings in all cases: 20 µM;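 active = growth AUC significantly below the DMSO wells by Dunnett test; inactive = the rest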
# Community 7 = system: Community 7
# In short: (§1)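 For relative growth (dAUC), the spline-integrated area under the growth curve was divided by the mean of the DMSO controls. Results were averaged over three biological replicates. Each replicate used a 1:100 dilution, into 96-well plates holding each chemical at 20 µM (1% DMSO), of isolates from Icelandic stream sediments and Silwood Park soil or whole sediment communities that had been grown to carrying capacity in Luria–Bertani medium. Plates were shaken briefly before each hourly A600 reading over 72 h.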
# Community 8 = system: Community 8
# In short: as §1
# Community 9 = system: Community 9
# In short: as §1
# [1] = system: Flavobacterium 1 (Flavobacterium glaciei)
# In short: as §1
# [2] = system: Flavobacterium 2 (Flavobacterium succinicans)
# In short: as §1
# [3] = system: Hymenobacter 1 (Hymenobacter glaciei)
# In short: as §1
# [4] = system: Microbacterium 1 (Microbacterium arborescens)
# In short: as §1
# [5] = system: Neobacillus 1 (Neobacillus soli)
# In short: as §1
# [6] = system: Oryzobacter 1 (Oryzobacter terrae)
# In short: as §1
# [7] = system: Paenibacillus 1 (Paenibacillus castaneae)
# In short: as §1
# [8] = system: Prolinoborus 1 (Prolinoborus fasciculus)
# In short: as §1
# [9] = system: Pseudomonas 1 (Pseudomonas baetica)
# In short: as §1
# [10] = system: Pseudomonas 2 (Pseudomonas vancouverensis)
# In short: as §1
# [11] = system: Pseudomonas 3 (Pseudomonas mandelii)
# In short: as §1
# [12] = system: Pseudomonas 4 (Pseudomonas peli)
# In short: as §1
# [13] = system: Pseudomonas 5 (Pseudomonas baetica)
# In short: as §1
# [14] = system: Pseudomonas 6 (Pseudomonas sp.)
# In short: as §1
# [15] = system: Rhizobium 1 (Rhizobium herbae)
# In short: as §1
# [16] = system: Serratia 1 (Serratia sp. 2015-2462-01)
# In short: as §1
# [17] = system: Sphingomonas 2 (Sphingomonas sp.)
# In short: as §1
Compound,relative growth (Community 7),relative growth (Community 8),relative growth (Community 9),relative growth [1],relative growth [2],relative growth [3],relative growth [4],relative growth [5],relative growth [6],relative growth [7],relative growth [8],relative growth [9],relative growth [10],relative growth [11],relative growth [12],relative growth [13],relative growth [14],relative growth [15],relative growth [16],relative growth [17]
CC(C)(C)[C@@H](O)[C@H](Oc1ccc(Cl)cc1)n1cncn1,0.988 (inactive),1.02 (inactive),1.09 (inactive),1.01 (inactive),1.02 (inactive),1.05 (inactive),0.963 (inactive),1.04 (inactive),1.02 (inactive),1.12 (inactive),1.02 (inactive),0.598 (active),0.991 (inactive),0.991 (inactive),0.989 (inactive),0.963 (inactive),0.953 (inactive),1.05 (inactive),1.02 (inactive),1.08 (inactive)
CCOc1cc(Oc2ccc(C(F)(F)F)cc2Cl)ccc1[N+](=O)[O-],0.968 (inactive),1.04 (inactive),0.975 (inactive),1.05 (inactive),0.971 (inactive),1.03 (inactive),1.07 (inactive),1.01 (inactive),1.03 (inactive),0.735 (active),0.938 (inactive),1.08 (inactive),0.992 (inactive),1.05 (inactive),0.939 (inactive),1.01 (inactive),1.12 (inactive),0.994 (inactive),0.952 (inactive),1.2 (inactive)
CC1(C(=O)Nc2ccc(O)c(Cl)c2Cl)CCCCC1,1 (inactive),0.942 (inactive),1.1 (inactive),0.982 (inactive),0.979 (inactive),0.654 (active),0.995 (inactive),0.99 (inactive),1.04 (inactive),0.954 (inactive),0.938 (inactive),1.08 (inactive),1.01 (inactive),1.05 (inactive),0.976 (inactive),1.02 (inactive),1.16 (inactive),0.84 (inactive),0.976 (inactive),0.967 (inactive)
OC(Cc1ccccc1Cl)(Cn1nc[nH]c1=S)C1(Cl)CC1 (stereo not given),0.968 (inactive),1.03 (inactive),1.02 (inactive),1.09 (inactive),1 (inactive),1.01 (inactive),0.958 (inactive),1.05 (inactive),0.894 (inactive),1.01 (inactive),1.02 (inactive),1.02 (inactive),0.995 (inactive),1.01 (inactive),1 (inactive),0.995 (inactive),0.982 (inactive),1.07 (inactive),1.05 (inactive),0.981 (inactive)
CS(=O)(=O)NC(=O)c1cc(Oc2ccc(C(F)(F)F)cc2Cl)ccc1[N+](=O)[O-],1.04 (inactive),1.05 (inactive),1.07 (inactive),1.06 (inactive),1.02 (inactive),1.04 (inactive),1.03 (inactive),1.02 (inactive),0.957 (inactive),1.03 (inactive),1.01 (inactive),1.01 (inactive),1 (inactive),1 (inactive),0.996 (inactive),1.04 (inactive),1.07 (inactive),0.917 (inactive),1.02 (inactive),1.02 (inactive)
COC(=O)N(C(=O)N1CO[C@@]2(C(=O)OC)Cc3cc(Cl)ccc3C2=N1)c1ccc(OC(F)(F)F)cc1,1.01 (inactive),1.02 (inactive),1.01 (inactive),1.1 (inactive),0.979 (inactive),1.05 (inactive),1.04 (inactive),1.03 (inactive),1.09 (inactive),0.948 (inactive),1 (inactive),1.02 (inactive),0.991 (inactive),1.04 (inactive),1.01 (inactive),0.965 (inactive),0.966 (inactive),1 (inactive),0.967 (inactive),0.861 (inactive)
CO/N=C(/C(=O)OC)c1ccccc1CO/N=C(\C)c1cccc(C(F)(F)F)c1,1.05 (inactive),0.968 (inactive),0.784 (inactive),0.975 (inactive),0.943 (inactive),1.05 (inactive),0.99 (inactive),1 (inactive),1.26,0.9 (inactive),0.953 (inactive),1.13 (inactive),1 (inactive),1.04 (inactive),0.949 (inactive),0.978 (inactive),1.03 (inactive),0.921 (inactive),0.952 (inactive),1.1 (inactive)
CS(=O)(=O)c1cc(C(F)(F)F)ccc1C(=O)c1cnoc1C1CC1,0.983 (inactive),1.02 (inactive),1.09 (inactive),1.01 (inactive),1.07 (inactive),1.04 (inactive),1.02 (inactive),1.06 (inactive),0.94 (inactive),1.13 (inactive),1 (inactive),0.985 (inactive),1.02 (inactive),1.01 (inactive),1.02 (inactive),0.96 (inactive),0.911 (inactive),1.11 (inactive),1.06 (inactive),1.11 (inactive)
CC[C@H](C)[C@H]1O[C@]2(C=C[C@@H]1C)C[C@@H]1C[C@@H](C/C=C(\C)[C@@H](O[C@H]3C[C@H](OC)[C@@H](O[C@H]4C[C@H](OC)[C@@H](O)[C@H](C)O4)[C@H](C)O3)[C@@H](C)/C=C/C=C3\CO[C@@H]4[C@H](O)C(C)=C[C@@H](C(=O)O1)[C@]34O)O2.CO[C@H]1C[C@H](O[C@H]2[C@H](C)O[C@@H](O[C@@H]3/C(C)=C/C[C@@H]4C[C@@H](C[C@]5(C=C[C@H](C)[C@@H](C(C)C)O5)O4)OC(=O)[C@@H]4C=C(C)[C@@H](O)[C@H]5OC/C(=C\C=C\[C@@H]3C)[C@]54O)C[C@@H]2OC)O[C@@H](C)[C@@H]1O,1.17 (inactive),0.963 (inactive),0.624 (active),0.139 (active),0.975 (inactive),0.9 (inactive),0.963 (inactive),0.893 (inactive),0.286 (active),0.317 (active),0.894 (inactive),1.05 (inactive),1.01 (inactive),1.03 (inactive),1.02 (inactive),1.13 (inactive),1.04 (inactive),0.807 (inactive),0.958 (inactive),0.717 (inactive)
CCc1cnc(C2=NC(C)(C(C)C)C(=O)N2)c(C(=O)O)c1 (stereo not given),1.05 (inactive),1.03 (inactive),0.98 (inactive),0.988 (inactive),1.03 (inactive),1.09 (inactive),1.04 (inactive),1.01 (inactive),0.96 (inactive),1.02 (inactive),0.973 (inactive),0.912 (inactive),0.944 (inactive),1.01 (inactive),0.967 (inactive),1.01 (inactive),1.04 (inactive),0.975 (inactive),0.958 (inactive),1.03 (inactive)
COCC(=O)N(c1c(C)cccc1C)C(C)C(=O)OC (stereo not given),1.08 (inactive),0.993 (inactive),1.09 (inactive),0.939 (inactive),0.99 (inactive),1.03 (inactive),1.02 (inactive),0.986 (inactive),1.01 (inactive),1.03 (inactive),0.923 (inactive),1.06 (inactive),1.01 (inactive),1 (inactive),0.995 (inactive),1.02 (inactive),1.03 (inactive),0.907 (inactive),0.994 (inactive),1.05 (inactive)
COC(=O)Nc1nc2ccccc2[nH]1,0.965 (inactive),0.959 (inactive),1.04 (inactive),1.13 (inactive),1 (inactive),1.01 (inactive),0.974 (inactive),1.13 (inactive),1.07 (inactive),0.946 (inactive),1.03 (inactive),1.05 (inactive),0.975 (inactive),1 (inactive),1.01 (inactive),1.05 (inactive),1.08 (inactive),0.944 (inactive),0.978 (inactive),0.732 (inactive)
CO/C=C(/C(=O)OC)c1ccccc1COc1cccc(C(F)(F)F)n1,1.04 (inactive),1 (inactive),0.987 (inactive),0.911 (inactive),0.962 (inactive),1.06 (inactive),0.997 (inactive),1.01 (inactive),0.944 (inactive),1.01 (inactive),0.929 (inactive),1.02 (inactive),0.958 (inactive),0.991 (inactive),0.97 (inactive),1.05 (inactive),1.11 (inactive),0.96 (inactive),0.966 (inactive),1 (inactive)
CC(Oc1ccc(Oc2nc3ccc(Cl)cc3o2)cc1)C(=O)O (stereo not given),1.01 (inactive),1.01 (inactive),1.07 (inactive),0.971 (inactive),1.09 (inactive),1.05 (inactive),0.986 (inactive),1.05 (inactive),0.998 (inactive),1.11 (inactive),0.978 (inactive),0.948 (inactive),1 (inactive),0.97 (inactive),1.01 (inactive),0.962 (inactive),0.916 (inactive),1.07 (inactive),1.04 (inactive),1.12 (inactive)
COC(=O)NC(=S)Nc1ccccc1NC(=S)NC(=O)OC,1.03 (inactive),0.993 (inactive),1.05 (inactive),1.08 (inactive),0.993 (inactive),0.952 (inactive),1 (inactive),1.01 (inactive),0.947 (inactive),0.934 (inactive),0.975 (inactive),1.04 (inactive),0.969 (inactive),0.99 (inactive),0.95 (inactive),1.06 (inactive),1.14 (inactive),0.959 (inactive),0.987 (inactive),1.01 (inactive)
Nc1c([N+](=O)[O-])ccc(Oc2ccccc2)c1Cl,0.955 (inactive),1.03 (inactive),0.907 (inactive),0.864 (inactive),0.917 (inactive),1.09 (inactive),1.03 (inactive),0.913 (inactive),1.05 (inactive),0.843 (inactive),0.962 (inactive),1.15 (inactive),0.982 (inactive),1.03 (inactive),0.949 (inactive),1.02 (inactive),1.15 (inactive),0.888 (inactive),0.946 (inactive),0.871 (inactive)
